Measurements: PubChem BioAssay (EPA / NIEHS)
Records with an inconclusive call do not appear. The source made the active and inactive calls. The calls were made as follows: active = hit-call score of the fitted dose curve at least 0.9, where 1 is the maximum; inconclusive = response in the unintended direction; inactive = score below 0.9.

Tests used:
[1] = molecular target: Cellular tumor antigen p53 (Homo sapiens) (UniProt P04637); assay: TOX21_p53_BLA_p2_ratio: Tox21 HCT-116 p53 Agonism Beta-lactamase Assay, Ratio, Phase 2 (AID 2283592)
Chain of Cellular tumor antigen p53 (Homo sapiens) (P04637 whole entry, looked up): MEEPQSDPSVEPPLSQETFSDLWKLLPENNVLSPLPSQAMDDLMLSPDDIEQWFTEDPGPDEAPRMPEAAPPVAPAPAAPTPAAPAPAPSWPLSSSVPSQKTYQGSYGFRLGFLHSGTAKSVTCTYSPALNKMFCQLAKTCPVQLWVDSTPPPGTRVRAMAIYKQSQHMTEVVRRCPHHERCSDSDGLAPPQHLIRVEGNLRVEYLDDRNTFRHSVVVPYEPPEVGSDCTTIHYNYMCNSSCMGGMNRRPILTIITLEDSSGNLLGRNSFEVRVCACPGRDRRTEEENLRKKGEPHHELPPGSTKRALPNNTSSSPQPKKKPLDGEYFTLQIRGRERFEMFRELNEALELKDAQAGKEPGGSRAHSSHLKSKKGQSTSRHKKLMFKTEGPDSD
How it was run: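 Human colon HCT116 cells with an inducible p53 beta-lactamase reporter are exposed to test chemicals for 16 h at 37C. Reporter induction is read as the 460/530 nm emission ratio after CCF4-AM loading, normalized to DMSO.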

[2] = TOX21_p53_BLA_p4_viability: Viability Assessment in the Tox21 HCT-116 p53 Agonism Beta-lactamase Assay, Phase 4 (AID 2283597);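 also: hits lower the luminescence signal meaning cytotoxicity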
How it was run: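 Luminescent ATP readout (CellTiter-Glo, 30 min, room temperature) in the same wells as the p53 bla ratio. HCT116 cells were treated for 16 h at 37C with DMSO-dissolved compounds.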

[3] = TOX21_p53_BLA_p5_viability: Viability Assessment in the Tox21 HCT-116 p53 Agonism Beta-lactamase Assay, Phase 5 (AID 2283600)
How it was run: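 Seeded cells (4000/well) settle 5 h before compound addition. Plates then incubate 16 h at 37C, receive FRET substrate for 2 h, and finally CellTiter-Glo, with luminescence measured after a 30 min room-temperature incubation.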

[4] = molecular target: Cellular tumor antigen p53 (Homo sapiens) (UniProt P04637); assay: TOX21_p53_BLA_p3_ratio: Tox21 HCT-116 p53 Agonism Beta-lactamase Assay, Ratio, Phase 3 (AID 2283596)
How it was run: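 HCT116 p53-bla cells (4000/well) given compound in DMSO (217-fold dilution) after 5 h, incubated 16 h at 37C. CCF4-AM substrate 2 h at room temperature; 460/530 nm emission ratio, gain fitted against DMSO.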

[5] = molecular target: Cellular tumor antigen p53 (Homo sapiens) (UniProt P04637); assay: TOX21_p53_BLA_p5_ratio: Tox21 HCT-116 p53 Agonism Beta-lactamase Assay, Ratio, Phase 5 (AID 2283599)
How it was run: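 Beta-lactamase reporter ratio (blue 460 nm over green 530 nm, 405 nm excitation) after 2 h CCF4-AM loading, in HCT-116 cells exposed 16 h at 37 C to compounds pinned at 217-fold dilution. Increases relative to DMSO baseline scored.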

[6] = molecular target: Cellular tumor antigen p53 (Homo sapiens) (UniProt P04637); assay: TOX21_p53_BLA_p4_ratio: Tox21 HCT-116 p53 Agonism Beta-lactamase Assay, Ratio, Phase 4 (AID 2283601)
How it was run: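 Signal is the blue/green (460nm/530nm) ratio of cleaved versus uncleaved CCF4-AM substrate, read after 2 h substrate loading. Cells were HCT116 carrying the p53-responsive beta-lactamase reporter, dosed 16 h at 37C, 5% CO2; CellTiter-Glo measured in parallel.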

Measured: outcome

CCOC(=O)Nc1cccc(OC(=O)Nc2ccccc2)c1
inactive: [1] | [2] | [3]

CNC(=O)O/N=C/C(C)(C)S(C)=O (stereo unspecified)
inactive: [1] | [4] | [5] | [6]

NN=C(N)N
inactive: [1] | [4] | [5] | [6]
